HT1080 IDH1KD tx – toxicity to HT-1080 IDH1 knockdown cells (counter line) | HT-1080 IDH1 knockdown viability, ATP luminescence, 48 h | Potency, µM (doses to about 46.1 µM), without a hit: at the highest dose activity, negative = toxicity, actives largely listed as cytotoxic | 2% of 360,000 active;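 note: potency is the fitted concentration of half-maximal effect; 0% = DMSO wells and -100% = cell-free medium wells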
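Assay cells: HT-1080 with IDH1 knockdown, 750 per well, RPMI/5% FBS. Exposure: 48 h at 37 °C following 2 h pre-incubation. Read: CellTiter-Glo luminescence; fitted concentration-response, curve class assigned.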
HT1080NT lethal – kills 2HG-producing HT-1080-NT fibrosarcoma cells. HT-1080-NT fibrosarcoma viability, CellTiter-Glo ATP luminescence, 48 h. Potency, µM (top dose mostly 46.1 µM), inactives show at the top dose activity, negative = less viability, most hits filed as cytotoxic. 1.6% of 360,000 active. AID 686970;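 note: NT is the 2HG producing partner of a matched IDH1 knockdown line; potency is the fitted concentration of half-maximal effect; 0% = DMSO-treated cells and -100% = media-only wells without cells; nearly all actives have a fitted effect of over 55% in size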
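Toxicity toward the 2HG-producing NT line was scored as %Activity, normalised to DMSO and no-cell wells, from CellTiter-Glo luminescence after 48 hours' treatment.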
IL1B secr inh – inflammasome signaling inhibition, IL-1 beta readout | AID 743279 | 4.7% of 360,000 active | activity change, % at 57.5 µM | THP-1 LPS/ATP IL-1B secretion, AlphaLISA, 16 h; hits give low values; in the data active = activity change below about -50%; inconclusive = mostly about -30% to -49%
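THP-1 cells pretreated 1 hr with compounds (up to 57.5 uM final), then stimulated with LPS (250 ng/mL final) plus ATP (1.25 mM final); secreted IL-1B measured by AlphaLISA after 16 hr, decreased signal indicating inhibition.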
TDP1 cell noCPT – qHTS for Inhibitors of human tyrosyl-DNA phosphodiesterase 1 (TDP1): qHTS in cells in absence of CPT; DT40 Tdp1-/- hTDP1 cells, no CPT, ATP luminescence, 48 h; Potency, µM (doses to about 46.2 µM), for inactives: top-dose activity change, negative = growth inhibition, usual class: inhibitors; 15% of 420,000 active; AID 686978, 2013; note: potency is the fitted concentration of half-maximal effect; nearly all actives have a fitted effect of over 55% in size
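Growth of hTDP1-complemented DT40 Tdp1-knockout cells is measured by ATP luminescence after at least 48 hr compound exposure at 37 °C, with DMSO substituting for the 20 nM CPT used in the parallel screen.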
TDP1 cell CPT – growth inhibition of DT40 Tdp1-/-;hTDP1 cells with camptothecin (screen for TDP1 inhibitors); chicken DT40 Tdp1-/-;hTDP1 cells + 20 nM CPT, ATP luminescence, 48 h; Potency, µM (doses to about 46.2 µM), for inactives: top-dose activity change, negative = growth inhibition, actives largely listed as inhibitors; 12% of 420,000 active; note: potency is the fitted concentration of half-maximal effect; nearly all actives have a fitted effect of over 55% in size
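Chicken DT40 Tdp1-/- cells stably complemented with human TDP1 were seeded at 400 cells/well in medium containing 20 nM camptothecin, exposed to pin-transferred compounds, and grown at 37 °C for at least 48 hr. Viability was read as ATP luminescence.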
* = called active by the depositor; ? = inconclusive; . = not tested or not shown; [ ] = dose if it differs, or a comment. An excerpt weighted towards active compounds, which were near 19% of everything screened. Unless noted, calls come from the whole dose curve; as a rule, active = well fitted curve in the direction sought with a large enough effect; inconclusive = small, poorly fitted or top-dose-only effect, or another doubt; inactive = no such curve, though single readings can be large; an effect the other way counts as inactive or inconclusive. Unless noted, % is set by controls: 0 for no effect and ±100 for the full control effect.

SMILES | HT1080 IDH1KD tx | HT1080NT lethal | IL1B secr inh | TDP1 cell noCPT | TDP1 cell CPT
CC[n+]1ccccc1/C=C/c1ccc(N(C)C)cc1 | 18µM* | ? | -57* | 0.46µM* | 1µM*
CCCCNC(=O)Cn1c(=O)c2c(ncn2CC)n(Cc2ccccc2)c1=O | -2% | 7% | 5 | ? | -8%
N#Cc1ccccc1Cn1c(=O)n(-c2ccccc2)c(=O)c2c3c(sc21)CCC3 | . | . | . | -9% | -19%
COc1ccc(OC)c(CNC(=O)CCn2c(=O)c3cccn3c3ccc(F)cc32)c1 | 0% | 4% | 23 | ? | ?
O=C(CCCOc1ccc(Br)cc1)NCCc1ccc(OC(F)F)cc1 | -5% | -23% | -8 | -25% | -13%
COc1ccc(CCNC(=O)Cc2c(C)c3c(cc(C)c4c(C)coc43)oc2=O)cc1 | . | . | . | -20% | ?
COc1ccc(CNC(=O)CNC(=O)c2ccc(Br)o2)cc1OC | 1% | 14% | 10 | 12% | 0%
O=C1C2C3CCC(C3NCc3ccccc3)C2C(=O)N1Cc1ccccc1 (configuration not stated) | 1% | 8% | -21 | ? | -18%
NC(N)=NCC1COC2(CCCCC2)O1 (configuration not stated) | . | . | . | -2%[21.1 µM] | -4%[21.1 µM]
COc1ccc(CCNC(=O)c2ccc3c(c2)S(=O)(=O)N=C2CCCCCN23)cc1 | -2% | -7% | -4 | -26% | -6%
CC(C)C[C@H]1CNC(=S)N1C[C@H]1CCCN1C[C@H](CC(C)C)N1C[C@H](Cc2ccc(O)cc2)N(CCc2ccccc2)C1=S | ? | 18µM* | -6 | 18µM* | ?
CCc1ccccc1NC(=O)COC(=O)c1c(C)nsc1NC | -11% | 4.1µM* | 15 | 2.9µM* | 7.3µM*
O=C(CN(C1CCCCC1)S(=O)(=O)c1ccc(F)cc1)NCc1ccncc1 | 15% | 3% | -9 | -17% | -22%
Cc1ccc(S(=O)(=O)N2CCOCC2)cc1NC(=O)CNC1CCCC1 | 25% | 0% | 0 | -15% | -3%
OC(CON=C1c2ccccc2-c2ccccc21)CN1CCNCC1 (configuration not stated) | 23µM* | 21µM* | -88* | 7.3µM* | 12µM*
COc1ccc(C(=O)Nc2ccc(O)c3ccccc23)cc1 | ? | -27% | 0 | 26µM* | ?
CC1=C(C(=O)OC2CCCCCCC2)C(c2cc3c(cc2Br)OCO3)CC(=O)N1 (configuration not stated) | ? | ? | -59* | ? | ?
CC(=O)OC1CC2C(C)(C)C(O)CC[C@@]2(C)C2CC[C@@]3(C)C(c4ccoc4)OC(=O)C4O[C@@]43[C@]12C (some centres not stated) | . | . | . | 18µM* | ?
CCCCN(CC)C(=O)Cc1ccccc1OC | -4% | -4% | ? | ? | -26%
COC(=O)c1ccc(N2CCS(=O)(=O)CC2)cc1 | 2% | 16% | -4 | -9% | -17%
COC(=O)C(CCCN1C(=O)c2ccccc2C1=O)(NC(C)=O)c1nn[nH]n1 (configuration not stated) | 13% | 17% | 10 | 6% | 7%
Cc1cc(=O)n2[nH]c(SCc3c(F)cccc3Cl)nc2n1 | -11% | -18% | 17 | ? | 2%
COc1cc(OC)nc(C(NC(=O)C2CCN(Cc3c[nH]c4ccccc34)CC2)c2ccc(Cl)cc2)n1 (configuration not stated) | -22% | 5.8µM* | -61* | 18µM* | ?
Cc1[nH]n(-c2ccccc2)c(=O)c1/C=N/O | ? | ? | 14 | -19% | -20%
COc1ccc(C2CC(=O)C=C3c4ccc(OC)cc4CCC32)cc1 (configuration not stated) | 12% | 11% | 20 | 26µM* | ?
SMILES | HT1080 IDH1KD tx | HT1080NT lethal | IL1B secr inh | TDP1 cell noCPT | TDP1 cell CPT
CCOC(=O)N1CCC2(CC1)C(C#N)=C(N)Oc1c2c(C)nn1-c1cccc(Cl)c1 | ? | -4% | -6 | 18µM* | 16µM*
CC(C)C(NS(C)(=O)=O)c1nnc2n1CCN(Cc1cccc3ncccc13)CC2 (configuration not stated) | . | . | . | -13% | -1%
O=C(NC(NC(=S)N1CCOCC1)C(Cl)(Cl)Cl)c1ccc(Cl)cc1 (configuration not stated) | ? | -28% | 1 | 4.1µM* | 3.7µM*
COc1ccc(OCCn2c(=N)n(CCO)c3ccccc32)cc1 | -10% | -5% | -16 | ? | -18%
O=C(OCc1c(-c2ccccc2)ncc2ccccc12)c1ccc(F)cc1 | 7% | 2% | 8 | 16µM* | ?
COc1cc(NC(=O)CSc2ccc(-c3ccccn3)nn2)cc(OC)c1 | ? | -18% | 47 | ? | ?
CCOC(=O)c1cc(OCC(=O)NC(C)C(C)C)cc(C(=O)OCC)c1 (configuration not stated) | -7% | 0% | 5 | -19% | -2%
O=C(CNC(=O)c1ccccc1F)Nc1ccccc1C(F)(F)F | 11% | 2% | 14 | -1% | 20%
CC(C)Oc1ccc(CNC(=O)Cc2ccc(NC(=O)N3CCSc4ncccc43)cc2)cc1 | . | . | . | 16µM* | 16µM*
Cc1cc(C)n(C(=O)c2cc3ccccc3c(=O)o2)n1 | 4% | 8% | 10 | -24% | 4%
COc1ccc([C@H]2CC(=O)C=C(c3ccc(F)cc3OCc3ccccc3)C2)cc1OC | 0% | -7% | ? | 21µM* | ?
c1coc(CNc2ncnc3c2[nH]c2ccccc23)c1 | . | . | . | 14µM* | 13µM*
COc1ccc(N=Cc2nc(-c3ccccc3)oc2OC(C)=O)cc1 | 0% | 1% | -9 | 13µM* | ?
COc1ccc(-c2cc(C(F)(F)F)nc(SCC(=O)N(C)Cc3ccccc3)n2)cc1 | . | . | . | ? | 23µM*
Cc1ccc(-c2nc3c(c(SCC(=O)N4CCOCC4)n2)Cc2c(CO)cnc(C)c2O3)cc1 | -1% | 3% | 5 | 10µM* | 23µM*
CC(=O)Oc1ccc(N2C(=O)C3C4C=CC(CO)(O4)C3C2=O)cc1 (configuration not stated) | 0%[9.24 µM] | -7% | -4 | 4.6µM* | 2.6µM*
Cc1ccc(S(=O)(=O)NC[C@H]2O[C@@H](n3cnc4c(N)ncnc43)[C@H](O)[C@@H]2O)cc1 | 24% | 17% | 17 | 5% | -29%
Cn1nc(-c2ccc(N3CCOCC3)c(NS(=O)(=O)c3ccc(Cl)cc3)c2)c2ccccc2c1=O | 18µM* | ? | 9 | 26µM* | 18µM*
COc1cc(Cl)cc(/C=N\NC(=O)c2ccc3c(c2)OCO3)c1O | 9.2µM* | 9.2µM* | 104 | -97% | ?
CC1(C)CC(=O)C=C(C#CC2(O)CCCCC2)C1 | 13µM* | 5.2µM* | -108* | 5.2µM* | 7.3µM*
CCCc1c(C)nc2ccc(OC)cc2c1SCCC(=O)O | -14% | -2% | 31 | 8.2µM* | ?
Cc1nn(CC(=O)NCc2ccc(F)cc2)c2ccccc12 | . | . | . | -18% | -16%
O=C(NC(=S)N1CCCCC1)c1cccs1 | 0% | 6% | -4 | 15µM* | ?
CCOc1ccc(NC(=O)c2ccc(NC(=O)c3cn4c5c(c(N6CCN(C)CC6)c(F)cc5c3=O)OCC4C)cc2)cc1 (configuration not stated) | 9% | -9% | -12 | 4.6µM* | 5.2µM*
CCOC(=O)C1CCN(CC(=O)Nc2ccc(OC)c(Cl)c2)CC1 | 15% | -1% | 0 | -3% | -2%
Cc1ccc(-n2nc(CO)c(C(=O)NCc3ccccn3)n2)cc1C | . | . | . | ? | -17%
O=C(Cn1nc(Cl)nc1Cl)c1ccc(F)cc1 | 10% | 9% | 19 | 1% | -1%
C/C(=N\Nc1cccc(C(=O)O)c1)c1cc2ccccc2o1 | 11% | 3% | 6 | -18% | 1%

Screens: PubChem BioAssay, National Center for Advancing Translational Sciences (NCATS)
